Assay [1] in a line: binders of probe aFSTL3 on microarray, primary screen, stem cell growth factor project, biochemical, small-molecule microarray, fluorescence 635/667 (AID 1064).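 Note: measures binding of the biotinylated anti-FSTL3 antibody to printed compounds.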 As to conditions: higher = more signal.
The nature of assay [2]: binders from COS7 lysate, DM2A8 probe, primary screen, torsin A project, cell lysate, small-molecule microarray, fluorescence 635/667 (AID 1065). As to conditions: higher = more signal, COS7 lysate expressing mutant human TOR1A.
The nature of assay [3]: binders of probe aFGF2 on microarray, primary screen, stem cell growth factor project, biochemical, small-molecule microarray, fluorescence 635/667 (AID 1067).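 Note: measures binding of biotinylated aFGF2 protein to printed compounds on slides; z-score merges feature fluorescence and signal-to-noise across triplicate slides.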 As to conditions: higher = more signal.
Assay [4] in a line: binders of probe aFGF10 on microarray, primary screen, stem cell growth factor project, biochemical, small-molecule microarray, fluorescence 635/667 (AID 1071).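 Note: score merges 667 nm spot intensity and signal to noise from triplicate slides.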 As to conditions: higher = more signal.
In assay [5] the target is Neurogenic locus notch homolog protein 2 (Homo sapiens) (UniProt Q04721). The assay is described as follows: Notch2 binders on small-molecule microarrays, primary screen, biochemical, small-molecule microarray, 635 nm fluorescence, stem cell growth factors (AID 1073). As to conditions: Notch2 binding, higher = more signal.
Assay [6] concerns the target Pro-neuregulin-1, membrane-bound isoform (Homo sapiens) (UniProt Q02297). The assay is described as follows: NRG1 binders on small-molecule microarrays, primary screen, psychiatric disease protein project, biochemical, small-molecule microarray, fluorescence 635/667 (AID 1075).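 Note: score combines 667 nm spot fluorescence with signal to noise.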 As to conditions: NRG1 binding, 635 nm fluorescence, higher = more signal.
Assay [7] has as its system Neuregulin-1 EGF-like domain. The assay is described as follows: binders of neuregulin-1 EGF-like domain, primary screen, biochemical, small-molecule microarray, 635 nm fluorescence (AID 1081).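 Note: binding of the protein to compounds printed on small-molecule microarray slides.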 As to conditions: small-molecule microarray binding, higher = more signal.
A short description of assay [8]: FRG1 promoter luciferase signal modulators, primary screen, FRG1 inhibition for FSHD, cell-based, C2C12 myotubes, firefly/Renilla luciferase, luminescence (AID 1084). As to conditions: higher = more signal, called active from +8 up or from −8 down.
Assay [9] is described as follows: binders of probe aFST on microarray, primary screen, stem cell growth factor project, biochemical, small-molecule microarray, fluorescence 635/667 (AID 1086).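 Note: score merges 667 nm fluorescence with signal-to-noise of each printed compound spot.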 As to conditions: higher = more signal.
Assay [10] is described as follows: binders of probe aHhip on microarray, primary screen, stem cell growth factor project, biochemical, small-molecule microarray, fluorescence 635/667 (AID 1087).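 Note: score merges spot fluorescence at 667nm with spot signal to noise ratio.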 As to conditions: higher = more signal.
Assay [11] concerns PRMT1 (protein arginine N-methyltransferase 1). The assay is described as follows: PRMT1 binders on small-molecule microarrays, primary screen, biochemical, small-molecule microarray, 635 nm fluorescence (AID 1088).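 Note: binding of Prmt1 protein to compounds spotted on small-molecule microarray slides.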 As to conditions: small-molecule microarray binding, higher = more signal.
The nature of assay [12]: yeast growth modulation, basal conditions, primary screen, YJM789 clinical isolate, OD600, 24 h (AID 1089).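 Note: growth of clinical yeast isolate S. cerevisiae YJM 789 seeded 1000 cells per well; test concentration not given here.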 As to conditions: S. cerevisiae YJM789 growth, higher = more signal, called active from +8 up or from −8 down.
A short description of assay [13]: fission yeast growth modulation, primary screen, strain 972, OD600, 24 h, no modulator (AID 1090).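 Note: basal condition with compound alone and no growth modifier present; test concentration not given here.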 As to conditions: S. pombe 972 growth, higher = more signal, called active from +8 up or from −8 down.
Assay [14] can be described thus: S. cerevisiae growth modulation with rapamycin, primary screen, strain BY4716, OD600, 96 h (AID 1091). Note: test concentration not given here. As to conditions: higher = more signal, called active from +8 up or from −8 down.
Assay [15] deals with Torsin-1A-interacting protein 2 (Homo sapiens) (UniProt Q8NFQ8). The assay can be described thus: LULL1 binders on small-molecule microarray, primary screen, cell lysate, human LULL1 lysate, 635/667 nm fluorescence (AID 1092).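 Note: probe is lysate of COS7 cells overexpressing human LULL1; score merges per-feature 667 nm fluorescence with signal-to-noise.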 As to conditions: hLULL1 lysate binding, 635 nm fluorescence, higher = more signal.
A short description of assay [16]: E. coli growth modulation, two-sided OD650, primary screen, E. coli filamentation project, strain DRC41, 24 h (AID 1093).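 Note: MC1000 strain lacking acrAB efflux and sulA so SOS filamentation is blocked; test concentration not given here.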 As to conditions: OD650, 24 h, higher = more signal, called active from +8 up or from −8 down.
Assay [17] can be described thus: small-molecule microarray binders of probe aLefty2, primary screen, biochemical, biotinylated probe, 635/667 nm fluorescence (AID 1094).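 Note: score merges spot fluorescence near 667 nm with spot signal-to-noise ratio.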 As to conditions: higher = more signal.
Assay [18] has as its system Noggin (protein binding on small-molecule microarray). The assay is described as follows: Noggin binders on small-molecule microarray, primary screen, biochemical, 635/667 nm fluorescence (AID 1095).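 Note: score merges 667 nm feature fluorescence with signal to noise over triplicate slides.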 As to conditions: 635 nm fluorescence, higher = more signal.
The target in assay [19] is Neurogenic locus notch homolog protein 3 (Homo sapiens) (UniProt Q9UM47). The assay is described as follows: NOTCH3 binders on small-molecule microarray, primary screen, biochemical, 635/667 nm fluorescence (AID 1096). As to conditions: NOTCH3 binding, 635 nm fluorescence, higher = more signal.
Assay [20] can be described thus: small-molecule microarray binders of probe aEGFR, primary screen, biochemical, biotinylated probe, 635/667 nm fluorescence (AID 1097).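 Note: probe is a biotinylated anti-EGFR antibody binding compounds printed on slides; score combines fluorescence near 667 nm and signal to noise of each spot.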 As to conditions: higher = more signal.

This is an account of results in PubChem BioAssay.

Calls of active or inactive are those of the source.

Torsin-1A-interacting protein 2 (Homo sapiens), sequence (Q8NFQ8 whole entry, looked up): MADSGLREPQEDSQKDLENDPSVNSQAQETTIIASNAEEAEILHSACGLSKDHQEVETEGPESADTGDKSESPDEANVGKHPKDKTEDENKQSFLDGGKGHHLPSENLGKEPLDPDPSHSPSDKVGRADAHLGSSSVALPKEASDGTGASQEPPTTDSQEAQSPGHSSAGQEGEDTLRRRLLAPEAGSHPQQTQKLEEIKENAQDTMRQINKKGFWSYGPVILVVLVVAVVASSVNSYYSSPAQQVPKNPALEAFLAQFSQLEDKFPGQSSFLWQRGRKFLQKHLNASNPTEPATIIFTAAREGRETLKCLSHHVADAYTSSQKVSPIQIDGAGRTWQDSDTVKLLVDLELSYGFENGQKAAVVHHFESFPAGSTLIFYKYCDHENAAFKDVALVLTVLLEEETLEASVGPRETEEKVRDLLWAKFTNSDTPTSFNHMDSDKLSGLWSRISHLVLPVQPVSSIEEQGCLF
Neurogenic locus notch homolog protein 2 (Homo sapiens), sequence (Q04721 whole entry, looked up, canonical isoform): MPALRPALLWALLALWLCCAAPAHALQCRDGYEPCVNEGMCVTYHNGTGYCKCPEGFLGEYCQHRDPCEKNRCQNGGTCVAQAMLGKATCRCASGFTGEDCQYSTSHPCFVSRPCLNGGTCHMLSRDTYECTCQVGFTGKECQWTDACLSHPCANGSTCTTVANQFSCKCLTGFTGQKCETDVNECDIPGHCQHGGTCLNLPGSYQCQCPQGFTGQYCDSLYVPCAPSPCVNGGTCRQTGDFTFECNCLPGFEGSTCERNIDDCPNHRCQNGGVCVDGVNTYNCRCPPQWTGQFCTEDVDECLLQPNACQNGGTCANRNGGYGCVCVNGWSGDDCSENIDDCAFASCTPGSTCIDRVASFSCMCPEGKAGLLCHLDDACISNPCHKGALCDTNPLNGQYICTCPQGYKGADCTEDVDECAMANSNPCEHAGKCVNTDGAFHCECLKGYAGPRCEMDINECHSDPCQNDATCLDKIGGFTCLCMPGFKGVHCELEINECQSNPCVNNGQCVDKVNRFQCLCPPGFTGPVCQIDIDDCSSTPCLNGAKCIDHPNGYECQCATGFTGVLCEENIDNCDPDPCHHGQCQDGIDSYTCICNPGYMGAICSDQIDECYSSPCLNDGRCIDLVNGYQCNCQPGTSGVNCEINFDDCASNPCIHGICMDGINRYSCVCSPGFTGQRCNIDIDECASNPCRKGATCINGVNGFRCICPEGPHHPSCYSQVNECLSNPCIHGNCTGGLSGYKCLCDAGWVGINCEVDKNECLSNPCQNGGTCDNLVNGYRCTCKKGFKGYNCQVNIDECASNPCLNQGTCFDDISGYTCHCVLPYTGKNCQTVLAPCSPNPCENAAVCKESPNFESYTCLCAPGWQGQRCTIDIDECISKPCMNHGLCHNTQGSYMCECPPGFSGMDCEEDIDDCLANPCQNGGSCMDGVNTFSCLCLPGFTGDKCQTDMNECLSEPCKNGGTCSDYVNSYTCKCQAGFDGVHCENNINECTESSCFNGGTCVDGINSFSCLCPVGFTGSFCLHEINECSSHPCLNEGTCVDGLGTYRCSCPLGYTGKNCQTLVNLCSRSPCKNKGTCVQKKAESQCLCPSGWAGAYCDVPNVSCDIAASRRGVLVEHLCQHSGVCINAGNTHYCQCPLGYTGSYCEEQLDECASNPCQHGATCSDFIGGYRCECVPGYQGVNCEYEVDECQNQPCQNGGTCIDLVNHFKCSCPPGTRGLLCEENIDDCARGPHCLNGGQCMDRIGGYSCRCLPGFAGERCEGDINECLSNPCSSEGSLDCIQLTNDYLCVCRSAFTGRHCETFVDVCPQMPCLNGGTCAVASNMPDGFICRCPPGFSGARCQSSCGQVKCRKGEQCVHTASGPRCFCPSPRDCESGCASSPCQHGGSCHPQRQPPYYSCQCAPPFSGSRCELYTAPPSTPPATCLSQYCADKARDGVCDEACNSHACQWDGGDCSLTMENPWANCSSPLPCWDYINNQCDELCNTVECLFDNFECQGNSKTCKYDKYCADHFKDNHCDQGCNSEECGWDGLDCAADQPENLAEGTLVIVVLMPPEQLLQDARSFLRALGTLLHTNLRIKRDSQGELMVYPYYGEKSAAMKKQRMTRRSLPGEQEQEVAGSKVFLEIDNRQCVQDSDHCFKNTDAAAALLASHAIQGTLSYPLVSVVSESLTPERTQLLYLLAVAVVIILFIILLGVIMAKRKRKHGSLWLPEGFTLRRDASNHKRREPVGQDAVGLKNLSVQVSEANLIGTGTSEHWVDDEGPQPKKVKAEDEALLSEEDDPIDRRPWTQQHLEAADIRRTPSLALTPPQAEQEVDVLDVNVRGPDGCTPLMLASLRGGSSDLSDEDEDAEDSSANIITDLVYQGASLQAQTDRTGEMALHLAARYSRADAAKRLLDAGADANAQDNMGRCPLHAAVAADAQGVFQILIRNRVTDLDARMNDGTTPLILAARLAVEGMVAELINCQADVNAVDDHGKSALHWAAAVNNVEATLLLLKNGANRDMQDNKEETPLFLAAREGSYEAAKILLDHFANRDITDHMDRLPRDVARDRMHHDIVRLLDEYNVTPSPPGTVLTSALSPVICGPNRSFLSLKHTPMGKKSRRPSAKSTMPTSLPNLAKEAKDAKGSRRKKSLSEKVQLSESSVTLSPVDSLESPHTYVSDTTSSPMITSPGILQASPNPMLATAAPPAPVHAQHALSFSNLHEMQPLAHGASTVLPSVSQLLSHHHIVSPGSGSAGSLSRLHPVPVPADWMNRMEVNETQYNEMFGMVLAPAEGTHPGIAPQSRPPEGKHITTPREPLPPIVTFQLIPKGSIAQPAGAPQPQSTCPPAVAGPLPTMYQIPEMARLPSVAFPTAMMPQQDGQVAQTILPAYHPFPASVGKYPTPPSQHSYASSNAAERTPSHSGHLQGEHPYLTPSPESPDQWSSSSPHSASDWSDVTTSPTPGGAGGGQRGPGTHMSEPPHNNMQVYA
Pro-neuregulin-1, membrane-bound isoform (Homo sapiens), sequence (Q02297 whole entry, looked up, the tested form may be a part, canonical isoform): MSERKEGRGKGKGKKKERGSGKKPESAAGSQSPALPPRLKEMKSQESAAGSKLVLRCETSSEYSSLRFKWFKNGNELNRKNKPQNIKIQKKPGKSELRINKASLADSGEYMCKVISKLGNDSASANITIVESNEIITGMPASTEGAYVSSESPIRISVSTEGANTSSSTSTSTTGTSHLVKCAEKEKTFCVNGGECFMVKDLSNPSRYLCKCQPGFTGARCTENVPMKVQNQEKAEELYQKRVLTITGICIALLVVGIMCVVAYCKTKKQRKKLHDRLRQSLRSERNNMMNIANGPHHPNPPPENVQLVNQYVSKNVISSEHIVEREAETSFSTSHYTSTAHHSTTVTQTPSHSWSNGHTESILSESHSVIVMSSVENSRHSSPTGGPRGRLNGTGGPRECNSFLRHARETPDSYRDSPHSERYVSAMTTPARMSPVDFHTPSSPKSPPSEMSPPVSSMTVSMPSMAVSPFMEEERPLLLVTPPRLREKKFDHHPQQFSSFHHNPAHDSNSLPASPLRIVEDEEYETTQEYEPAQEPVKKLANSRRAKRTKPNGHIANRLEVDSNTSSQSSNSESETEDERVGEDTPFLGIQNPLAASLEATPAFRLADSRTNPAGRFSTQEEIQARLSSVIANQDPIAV

As to `C=CCC(OC(C)=O)[C@@H]1[C@@H](N(Cc2cccc3ccccc23)C(=O)c2ccc(C)cc2)c2cc(OCCCO)ccc2N1C(=O)c1ccc2ccccc2c1` (stereo not given in full), the composite z-score in assay [1] is -0.0181; in assay [2], 0.0379; in assay [3] it was -0.152; in [4], 0.409; in assay [5], 0.145; in assay [6] it was -0.126. Further, the composite z-score is -0.163 in assay [7]; 0.137 in assay [9]; 0.0695 in assay [10]; 0.377 in assay [11]; 1.19 in [15]; -0.0574 in assay [17]. Moreover, the composite z-score in assay [18] is 0.684; in [19] it was 0.103; in assay [20] it was -0.0432. Also, the z-score is -1.8 (inactive) in assay [8]; -0.844 (inactive) in assay [12]; 0.148 (inactive) in assay [13]; -0.302 (inactive) in assay [14]; 0.649 (inactive) in [16].

Regarding `CC(C)CCC[C@@H](C)[C@H]1CC[C@@]2(C)C3=C(CC[C@]12C)[C@@]1(C)CC[C@H](OC(=O)c2ccc(N)cc2)C(C)(C)C1CC3` (stereo not given in full), the composite z-score in assay [1] was -0.219; in assay [2] it was 0.481; in assay [3] it was -0.145; in [4] it was 0.448; in [5] it was 0.558; in assay [6], -0.0202. The composite z-score was 0.649 in [7]; 0.0576 in [9]; -0.406 in [10]; 0.68 in assay [11]; -0.0362 in assay [15]; -0.19 in [17]. The results for the composite z-score in assay [18], in assay [19] and in assay [20] were 0.434, 0.614 and -0.0238, respectively. Besides, the z-score in [8] was -1.35 (inactive); in assay [12] it was -1.77 (inactive); in assay [13], -1 (inactive); in [14], -0.246 (inactive); in assay [16], 2.78 (inactive).

As to `O=C1N(Cc2ccccc2)c2ccccc2[C@H]2OC(c3ccc(OCCCO)cc3)=N[C@@]12CCS(=O)(=O)c1ccccc1`, the composite z-score in [1] was found to be 0.149; in assay [2], 0.527; in assay [3], 0.11; in [4], 0.951; in [5], 0.931; in assay [6], 1.76. Also, the composite z-score worked out at 1.28 in [7]; 0.574 in [9]; 0.167 in assay [10]; 1.54 in [11]; 3.36 in assay [15]; 0.0137 in assay [17]. Besides, the composite z-score in assay [18] is 1.75; in assay [19] it was 1.08; in [20] it was -0.0531. Also, the z-score in [8] was -1.25 (inactive); in assay [12] it was 1.19 (inactive); in [13], 0.485 (inactive); in assay [14] it was 8.14 (active); in assay [16], -0.81 (inactive).

Turning to `O=C1N(CCS(=O)(=O)c2ccccc2)Cc2ccccc2C[C@@]12COC(c1ccc(OCCCO)cc1)=N2`, the composite z-score in [1] was 0.965; in assay [2], 0.667; in assay [3], 0.212; in assay [4], 0.613; in assay [5] it was 1.45; in [6], 1.02. The composite z-score was 1.35 in assay [7]; 1.58 in [9]; -0.0459 in assay [10]; 1.54 in assay [11]; 3.04 in [15]; 0.686 in assay [17]. Further, the values for the composite z-score in assay [18], in [19] and in assay [20] were 0.982, 1.04 and 0.285, respectively. For the same compound, the z-score was 0.0674 (inactive) in assay [8]; 0.978 (inactive) in [12]; 0.381 (inactive) in assay [13]; 3.45 (inactive) in assay [14]; 0.937 (inactive) in [16].

Regarding `COc1ccc(C(=O)Nc2ccc(CN3C(=O)[C@@]4(O[C@@H](CC(=O)N5Cc6ccccc6C[C@H]5CO)[C@H]([Si](C)(C)c5ccc(OC)cc5)[C@H]4C)c4ccccc43)cc2)cc1`, the composite z-score in assay [1] was -0.313; in assay [2], 0.17; in [3], 0.0275; in assay [4] it was 0.158; in assay [5], -0.0395; in assay [6] it was 0.822. In addition, the composite z-score is 1.1 in assay [7]; 0.185 in [9]; -0.173 in assay [10]; 1.51 in assay [11]; 1.92 in assay [15]; -0.215 in [17]. Besides, the composite z-score in assay [18] was 1.61; in assay [19] it was 1.13; in assay [20], -0.0961. The z-score in [8] is -4.29 (inactive); in assay [12], -1.8 (inactive); in assay [13], 0.821 (inactive); in assay [14], 1.87 (inactive); in [16] it was 0.265 (inactive).

For the compound `COC(=O)c1c(CC[C@@H](CO)NC(=O)N[C@@H](C)Cn2cc(C3(O)CCCC3)nn2)oc(C(C)=O)c1C(=O)OC`, the composite z-score in [1] was -0.36; in assay [2] it was 0.715; in assay [3], -0.154; in assay [4], 0.143; in assay [5] it was 0.263; in assay [6] it was 0.974. The composite z-score is 1.02 in assay [7]; 0.517 in [9]; 0.0002 in [10]; 0.913 in [11]; 2 in assay [15]; -0.0126 in [17]. For the same compound, the results for the composite z-score in assay [18], in assay [19] and in assay [20] were 0.555, 0.634 and -0.0237, respectively. Also, the z-score in assay [8] is 0.533 (inactive); in assay [12] it was 0.009 (inactive); in [13] it was -1.03 (inactive); in [14], -0.117 (inactive); in assay [16] it was -0.159 (inactive).

As to `C[N+](C)(C)CCCCCCNC(=O)[C@H]1C[C@H]2C(=O)N3CCC[C@H]3C(=O)N2[C@H]1c1cccc(OCCO)c1`, the composite z-score in assay [1] is -0.238; in assay [2], 2.05; in assay [3], 0.0111; in assay [4], 0.573; in assay [5], 0.761; in assay [6], 0.577. The composite z-score in assay [7] is 1.42; in assay [9], 0.301; in [10] it was 0.154; in assay [11] it was 1.3; in assay [15] it was 3.24; in [17] it was 0.05. Besides, the composite z-score in assay [18] turned out to be 0.666; in assay [19], 1.08; in [20], 0.153. Besides, the z-score is 4.55 (inactive) in [8]; -0.811 (inactive) in assay [12]; -0.486 (inactive) in assay [13]; 0.0309 (inactive) in assay [14]; -0.64 (inactive) in [16].

For `Cc1cc(C)c(C(O)C2C=CC3C(=O)N(c4ccccc4)C(=O)C3N2Nc2ccc([N+](=O)[O-])cc2)c(C)c1` (stereo not given), the composite z-score in [1] was found to be 0.0096; in assay [2] it was 0.129; in [3] it was 0.0748; in assay [4], 0.453; in assay [5] it was 1.68; in assay [6], 1.9. Moreover, the composite z-score in [7] was 1.36; in assay [9], 1.51; in [10], -0.223; in [11], 1.54; in assay [15], 3.73; in [17], 0.216. Further, the composite z-score in [18] came to 0.525; in assay [19], 1.02; in assay [20], 0.0225. The z-score in assay [8] is -0.625 (inactive); in assay [12], -0.695 (inactive); in [13], 0.957 (inactive); in [14], 2.16 (inactive); in assay [16], 0.356 (inactive).

As to `COc1cccc(C)c1NC(=O)O[C@H]1[C@H](OC(=O)Nc2ccccc2)[C@H](OC(=O)Nc2ccccc2)[C@@H](OC)O[C@@H]1CO`, the composite z-score in assay [1] is -0.306; in assay [2], 0.559; in [3] it was -0.0216; in [4], 0.401; in assay [5], 1.16; in assay [6] it was 1.64. Moreover, the composite z-score is 1.22 in assay [7]; 0.319 in assay [9]; -0.0994 in [10]; 1.55 in [11]; 3.35 in [15]; 0.0682 in assay [17]. Also, the composite z-score in assay [18] was 0.203; in assay [19], 0.93; in [20], -0.125. Further, the z-score in assay [8] is 1.59 (inactive); in assay [12], 0.547 (inactive); in assay [13] it was 1.03 (inactive); in [14], 3.23 (inactive); in assay [16], -0.721 (inactive).
